Measurements reported in PubChem BioAssay (NCI).
About 79,000 compounds went through this panel and 15% of them were active in at least one assay; those are over-represented in the sample as a whole. Activity calls are given as the source filed them. No stated cut-off is given here; in the data, active means growth inhibition above about 70%; inactive means the rest.

Key:
[1] = NCI Yeast Anticancer Drug Screen. Data for the wt1 strain (AID 149);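 further: 0% = growth of vehicle-treated wt1 cultures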; conditions: S. cerevisiae wt1 strain (SPY 50644) growth inhibition, stronger effect = higher value
In short: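 The wt1 strain was treated with compounds, and growth was compared with vehicle-treated cultures to give inhibition.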

[2] = NCI Yeast Anticancer Drug Screen. Data for the rad50EPP+ strain (AID 151);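 further: 0% = growth of vehicle-treated control cultures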; conditions: S. cerevisiae rad50 mutant strain, stronger effect = higher value
In short: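 Compounds were applied to the rad50EPP+ yeast strain, which bears a defined DNA repair alteration, and growth inhibition was determined relative to vehicle-treated cultures.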

[3] = NCI Yeast Anticancer Drug Screen. Data for the mgt1 strain (AID 153); conditions: S. cerevisiae mgt1 mutant growth inhibition, stronger effect = higher value
In short: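 Strain: mgt1 yeast, one of a set carrying defined DNA damage repair or cell cycle control alterations. Compound-treated growth compared with vehicle.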

[4] = NCI Yeast Anticancer Drug Screen. Data for the rad50 strain (AID 155);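 further: 0% = growth of vehicle-only cultures of the same strain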; conditions: S. cerevisiae rad50 strain growth inhibition, stronger effect = higher value
In short: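 Cells are treated with compound, grown, and their growth is then scored against vehicle-only cultures of the same repair-deficient yeast strain.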

[5] = NCI Yeast Anticancer Drug Screen. Data for the mec2-1 strain (AID 157); conditions: S. cerevisiae mec2-1 strain, stronger effect = higher value
In short: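 Strain: mec2-1 (DNA repair/cell cycle alteration). Compound exposure, then growth measured; inhibition expressed relative to vehicle.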

[6] = NCI Yeast Anticancer Drug Screen. Data for the rad14 strain (AID 159);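 further: 0% = growth of vehicle-treated control cultures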; conditions: S. cerevisiae rad14 strain growth inhibition, stronger effect = higher value
In short: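 Readout: yeast growth inhibition, referenced to vehicle-only cultures. Strain bears a defined alteration in DNA damage repair.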

[7] = NCI Yeast Anticancer Drug Screen. Data for the sgs1 mgt1 strain (AID 161);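 further: 0% = growth of cultures given vehicle only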; conditions: S. cerevisiae sgs1 mgt1 strain, stronger effect = higher value
In short: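 Test agents were incubated with a DNA-repair-mutant yeast strain. Growth was then read and compared against vehicle-treated controls.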

[8] = NCI Yeast Anticancer Drug Screen. Data for the CLN2oe strain (AID 163);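 further: 0% = growth of vehicle-only control cultures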; conditions: S. cerevisiae CLN2oe strain, stronger effect = higher value
In short: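 Growth of a genetically modified yeast strain is measured after compound exposure and compared with cultures given vehicle alone.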

[9] = NCI Yeast Anticancer Drug Screen. Data for the cln2 rad14 strain (AID 165);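 further: 0% = growth equal to vehicle treated cultures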; conditions: S. cerevisiae cln2 rad14 strain, stronger effect = higher value
In short: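 Compounds are applied to the cln2 rad14 yeast strain, and growth is then compared with that of vehicle-treated cultures to give inhibition.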

[10] = NCI Yeast Anticancer Drug Screen. Data for the bub3 strain (AID 167); conditions: S. cerevisiae bub3 mutant strain, stronger effect = higher value
In short: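 Part of a panel of yeast mutants defective in DNA damage repair or cell cycle regulation. Each strain is grown with compound, and inhibition is calculated relative to solvent-treated cultures.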

[11] = NCI Yeast Anticancer Drug Screen. Data for the wt2 strain (AID 169);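 further: 0% = growth of vehicle-treated yeast cultures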; conditions: S. cerevisiae wt2 strain growth inhibition, stronger effect = higher value
In short: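 This strain belongs to a panel of yeast strains with defined genetic alterations in DNA damage repair or cell cycle control. Compounds are applied, and growth inhibition is measured against vehicle-treated cultures.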

[12] = NCI Yeast Anticancer Drug Screen. Data for the mlh1 strain (AID 171);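 further: 0% = growth of vehicle-treated control cultures of the same strain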; conditions: S. cerevisiae mlh1 strain growth inhibition, stronger effect = higher value
In short: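 Growth of the mutant yeast strain after compound exposure, expressed as inhibition relative to vehicle-only controls.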

[13] = NCI Yeast Anticancer Drug Screen. Data for the sgs1 strain (AID 173);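 further: 0% = growth of vehicle-only control cultures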; conditions: S. cerevisiae sgs1 mutant, stronger effect = higher value
In short: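 Growth of a yeast strain bearing a defined genetic alteration is measured after compound treatment. Inhibition is expressed relative to vehicle-only controls.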

[14] = NCI Yeast Anticancer Drug Screen. Data for the mlh1 rad18 strain (AID 175); conditions: S. cerevisiae mlh1 rad18 strain growth inhibition, stronger effect = higher value
In short: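 Read-out is yeast growth inhibition, calculated against vehicle-only controls. The compound was applied to a strain engineered with DNA damage repair alterations.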

[15] = NCI Yeast Anticancer Drug Screen. Data for the rad18 strain (AID 177); conditions: S. cerevisiae rad18 mutant growth inhibition, stronger effect = higher value
In short: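 Growth of the mutant yeast strain after compound exposure, normalised to vehicle-only cultures.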

[16] = at 5.0 µM (retest, dose inferred, filed as 0.5)
[17] = at 50.0 µM (retest, dose inferred, filed as 5.0)

Measured: growth inhibition

CC(=O)SC(C[N+](=O)[O-])c1ccccc1 (stereo not drawn)
active: [1]; at 33.0 µM 95% | [1]; at 100.0 µM 100% | [2]; at 1.2 µM 89% | [2]; at 3.7 µM 92% | [2]; at 11.0 µM 95% | [2]; at 33.0 µM 99% | [2]; at 100.0 µM 99% | [3]; at 33.0 µM 81% | [3]; at 100.0 µM 100% | [4]; at 1.2 µM 81% | [4]; at 3.7 µM 92% | [4]; [16] 87% | [4]; at 11.0 µM 96% | [4]; at 33.0 µM 99% | [4]; [17] 98% | [4]; at 50.0 µM 99.2% | [4]; at 100.0 µM 99% | [5]; at 33.0 µM 94% | [5]; [17] 99% | [5]; at 50.0 µM 99.6% | [5]; at 100.0 µM 100% | [6]; at 33.0 µM 98% | [6]; at 100.0 µM 99% | [7]; [17] 98% | [7]; at 50.0 µM 95.8% | [8]; at 33.0 µM 78% | [8]; at 100.0 µM 99% | [9]; [17] 98% | [10]; at 33.0 µM 97% | [10]; [17] 98% | [10]; at 50.0 µM 95.2% | [10]; at 100.0 µM 99% | [11]; at 33.0 µM 99% | [11]; at 100.0 µM 99% | [12]; at 33.0 µM 96% | [12]; at 100.0 µM 99% | [13]; at 33.0 µM 100% | [13]; at 100.0 µM 99% | [14]; [17] 98% | [14]; at 50.0 µM 99.5% | [15]; at 33.0 µM 93% | [15]; at 100.0 µM 99%
inactive: [1]; at 1.2 µM 0% | [1]; at 3.7 µM 0% | [1]; at 11.0 µM 17% | [3]; at 1.2 µM 1% | [3]; at 3.7 µM 4% | [3]; at 11.0 µM 18% | [5]; at 1.2 µM 5% | [5]; at 3.7 µM 17% | [5]; [16] -15% | [5]; at 11.0 µM 52% | [6]; at 1.2 µM 14% | [6]; at 3.7 µM 28% | [6]; at 11.0 µM 42% | [7]; [16] -7% | [8]; at 1.2 µM 7% | [8]; at 3.7 µM 19% | [8]; at 11.0 µM 38% | [9]; [16] -20% | [9]; at 50.0 µM 31.1% | [10]; at 1.2 µM 23% | [10]; at 3.7 µM 30% | [10]; [16] 8% | [10]; at 11.0 µM 68% | [11]; at 1.2 µM -3% | [11]; at 3.7 µM -4% | [11]; at 11.0 µM 14% | [12]; at 1.2 µM 5% | [12]; at 3.7 µM 11% | [12]; at 11.0 µM 33% | [13]; at 1.2 µM 15% | [13]; at 3.7 µM 41% | [13]; at 11.0 µM 62% | [14]; [16] -37% | [15]; at 1.2 µM 19% | [15]; at 3.7 µM 33% | [15]; at 11.0 µM 55%
